Measured values taken from the supplement of paper PMC10849652.
About 8,800 targets were measured; listed, in parts, are those with a hit and a random draw of the rest. About 0.5% of all pairs of compound and target were hits.

Assays:
Experiment in all cases: log2 fold change, soluble protein after heating vs DMSO (PISA); higher = thermal stabilisation; K562 lysate, 10 uM; active = over 0.2 and 3.5 SD of the protein, either way, in both replicates (recomputed)
lapatinib = compound: CS(=O)(=O)CCNCc1ccc(-c2ccc3ncnc(Nc4ccc(OCc5cccc(F)c5)c(Cl)c4)c3c2)o1 [lapatinib]
Method in brief: (§1)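 To prepare the extract, K562 pellets were dounce-homogenised in PBS pH 7.4 with 1 mM MgCl2, giving crude material at 1 mg/mL protein. This was treated with 10 μM compound for 30 min, then heated in aliquots for 3 min over 48°C-58°C before pooling and addition of NP-40 to 0.5% at 4°C. Centrifugation at 21,000xg for 90 min left soluble protein in the supernatant, which TMTpro 16plex LC-MS/MS quantified with equalised channel sums. Results are log-two fold changes in thermal stability compared with solvent controls, from duplicates.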

pictilisib = compound: CS(=O)(=O)N1CCN(Cc2cc3nc(-c4cccc5[nH]ncc45)nc(N4CCOCC4)c3s2)CC1 [pictilisib]
Method in brief: as §1

crizotinib = compound: C[C@@H](Oc1cc(-c2cnn(C3CCNCC3)c2)cnc1N)c1c(Cl)ccc(F)c1Cl [crizotinib]
Method in brief: as §1

[1] = compound: C[C@H](C1=CC=C(C=C1)C(=O)NC2=C3C=CNC3=NC=C2)N
Method in brief: as §1

gandotinib = compound: Cc1cc(Nc2cc(CN3CCOCC3)c3nc(C)c(Cc4ccc(Cl)cc4F)n3n2)n[nH]1 [gandotinib]
Method in brief: as §1

tozasertib = compound: Cc1cc(Nc2cc(N3CCN(C)CC3)nc(Sc3ccc(NC(=O)C4CC4)cc3)n2)n[nH]1 [tozasertib]
Method in brief: as §1

doramapimod = compound: Cc1ccc(-n2nc(C(C)(C)C)cc2NC(=O)Nc2ccc(OCCN3CCOCC3)c3ccccc23)cc1 [doramapimod]
Method in brief: as §1

bafetinib = compound: Cc1ccc(NC(=O)c2ccc(CN3CC[C@H](N(C)C)C3)c(C(F)(F)F)c2)cc1Nc1nccc(-c2cncnc2)n1 [bafetinib]
Method in brief: as §1

[2] = compound: Cc1cccc(CC(=O)N2CCc3c2ccc(-c2cn(C)c4ncnc(N)c24)c3F)n1
Method in brief: as §1

nilotinib = compound: Cc1cn(-c2cc(NC(=O)c3ccc(C)c(Nc4nccc(-c5cccnc5)n4)c3)cc(C(F)(F)F)c2)cn1 [nilotinib]
Method in brief: as §1

[3] = compound: Cc1nc(Nc2n[nH]c3c2CN(C(=O)N[C@H](CN(C)C)c2ccccc2)C3(C)C)c2sccc2n1
Method in brief: as §1

[4] = compound: Cc1ncc(-c2ccnc(Nc3ccc(S(C)(=O)=O)cc3)n2)n1C(C)C
Method in brief: as §1

quisinostat = compound: Cn1cc(CNCC2CCN(c3ncc(C(=O)NO)cn3)CC2)c2ccccc21 [quisinostat]
Method in brief: as §1

tipifarnib = compound: Cn1cncc1[C@@](N)(c1ccc(Cl)cc1)c1ccc2c(c1)c(-c1cccc(Cl)c1)cc(=O)n2C [tipifarnib]
Method in brief: as §1

[5] = compound: NC(=O)Nc1cc(-c2cccc(F)c2)sc1C(=O)N[C@H]1CCCNC1
Method in brief: as §1

[6] = compound: NC(=O)c1cnc(N[C@@H]2CCCC[C@@H]2N)nc1Nc1cccc(-n2nccn2)c1
Method in brief: as §1

[7] = compound: NC1(c2ccc(-c3nc4ccn5c(=O)[nH]nc5c4cc3-c3ccccc3)cc2)CCC1
Method in brief: as §1

duvelisib = compound: C[C@H](Nc1ncnc2nc[nH]c12)c1cc2cccc(Cl)c2c(=O)n1-c1ccccc1 [duvelisib]
Method in brief: as §1

dasatinib = compound: Cc1nc(Nc2ncc(C(=O)Nc3c(C)cccc3Cl)s2)cc(N2CCN(CCO)CC2)n1 [dasatinib]
Method in brief: as §1

[8] = compound: Cn1cc(-c2ccc3c(c2)CCN3C(=O)Cc2cccc(C(F)(F)F)c2)c2c(N)ncnc21
Method in brief: as §1

Measured: log2 fold change

TFAP4 (UniProt Q01664)
Chain of UniProt Q01664 (Q01664 whole entry, looked up): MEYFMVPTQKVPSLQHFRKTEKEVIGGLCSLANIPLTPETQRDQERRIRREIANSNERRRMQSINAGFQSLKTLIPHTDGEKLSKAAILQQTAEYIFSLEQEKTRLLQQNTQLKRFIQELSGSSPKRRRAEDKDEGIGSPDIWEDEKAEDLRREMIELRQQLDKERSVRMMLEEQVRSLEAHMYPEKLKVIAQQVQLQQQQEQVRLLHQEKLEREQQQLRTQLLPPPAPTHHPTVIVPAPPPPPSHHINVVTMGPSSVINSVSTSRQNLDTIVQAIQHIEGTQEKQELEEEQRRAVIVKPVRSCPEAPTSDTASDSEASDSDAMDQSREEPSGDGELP
inactive: lapatinib -0.05 | pictilisib 0.022 | crizotinib 0.009 | gandotinib 0.033 | tozasertib -0.05 | doramapimod 0.017 | bafetinib -0.214 | [2] -0.217 | nilotinib 0.18 | [3] 0.155 | [4] 0 | quisinostat 0.006 | tipifarnib -0.066 | [5] -0.036 | [6] -0.218 | [7] -0.001
active: [1] 0.477

TBC1D20 isoform 3 (UniProt Q96BZ9)
Chain of UniProt Q96BZ9 (Q96BZ9 whole entry, looked up): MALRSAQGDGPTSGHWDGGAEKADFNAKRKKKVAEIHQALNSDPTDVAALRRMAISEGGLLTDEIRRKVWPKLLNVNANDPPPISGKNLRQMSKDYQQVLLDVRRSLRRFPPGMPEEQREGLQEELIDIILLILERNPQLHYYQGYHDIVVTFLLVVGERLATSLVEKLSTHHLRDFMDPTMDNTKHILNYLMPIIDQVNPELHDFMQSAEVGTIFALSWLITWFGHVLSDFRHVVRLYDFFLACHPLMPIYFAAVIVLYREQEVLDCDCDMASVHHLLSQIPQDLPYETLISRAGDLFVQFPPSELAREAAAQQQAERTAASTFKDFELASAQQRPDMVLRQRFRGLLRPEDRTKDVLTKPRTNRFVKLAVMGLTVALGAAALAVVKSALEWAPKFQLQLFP
inactive: lapatinib -0.019 | pictilisib -0.12 | crizotinib -0.066 | [1] -0.087 | duvelisib 0.021 | gandotinib -0.105 | tozasertib -0.017 | doramapimod -0.095 | bafetinib -0.303 | [2] 0.025 | dasatinib 0.027 | [8] -0.053 | quisinostat -0.021 | [5] 0.067 | [6] -0.072 | [7] -0.006

TMPO (UniProt P42167)
Chain of UniProt P42167 (P42167 whole entry, looked up): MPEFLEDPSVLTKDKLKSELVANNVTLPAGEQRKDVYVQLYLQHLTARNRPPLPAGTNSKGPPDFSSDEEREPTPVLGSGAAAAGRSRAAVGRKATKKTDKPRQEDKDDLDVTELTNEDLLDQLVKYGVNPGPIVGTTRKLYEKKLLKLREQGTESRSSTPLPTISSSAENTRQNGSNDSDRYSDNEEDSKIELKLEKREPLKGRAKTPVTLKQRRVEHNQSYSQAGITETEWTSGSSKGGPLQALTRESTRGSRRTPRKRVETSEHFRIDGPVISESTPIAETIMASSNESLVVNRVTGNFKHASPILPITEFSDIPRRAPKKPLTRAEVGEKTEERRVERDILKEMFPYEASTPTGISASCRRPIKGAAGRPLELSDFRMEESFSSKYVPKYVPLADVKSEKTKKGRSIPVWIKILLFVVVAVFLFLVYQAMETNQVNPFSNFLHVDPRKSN
inactive: lapatinib 0.053 | pictilisib 0.029 | crizotinib 0.059 | [1] 0.047 | duvelisib -0.039 | gandotinib -0.033 | tozasertib 0.035 | doramapimod -0.037 | bafetinib 0.005 | [2] -0.04 | nilotinib -0.033 | [3] -0.003 | dasatinib 0.008 | [4] -0.042 | [8] -0.016 | quisinostat 0.061 | tipifarnib -0.034 | [5] 0.009 | [6] -0.011 | [7] 0.007

TMEM161B (UniProt Q8NDZ6)
inactive: lapatinib -0.057 | pictilisib -0.05 | crizotinib 0.007 | [1] 0.009 | tozasertib 0.009 | doramapimod -0.03 | bafetinib 0.007 | [2] 0.077 | [3] -0.014 | [4] 0.053 | quisinostat -0.07 | tipifarnib -0.117 | [5] 0.046 | [6] -0.005 | [7] -0.064
active: gandotinib -0.289 | nilotinib 0.419

TMEM14C (UniProt Q9P0S9)
Chain of UniProt Q9P0S9 (Q9P0S9 whole entry, looked up): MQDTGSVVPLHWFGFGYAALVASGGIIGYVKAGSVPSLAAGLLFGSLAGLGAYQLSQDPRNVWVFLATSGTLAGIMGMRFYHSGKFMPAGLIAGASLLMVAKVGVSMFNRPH
inactive: lapatinib 0.123 | pictilisib 0.162 | crizotinib -0.087 | duvelisib 0.016 | tozasertib -0.099 | doramapimod 0.002 | bafetinib -0.094 | nilotinib 0.065 | [3] -0.089 | dasatinib 0.031 | [4] 0.13 | [8] 0.029 | quisinostat -0.299 | tipifarnib -0.017 | [5] 0.029 | [6] -0.13 | [7] -0.07

TTC4 (UniProt O95801)
inactive: lapatinib 0.006 | pictilisib 0.025 | crizotinib -0.073 | [1] -0.059 | duvelisib -0.001 | gandotinib 0.035 | tozasertib 0.009 | doramapimod 0.014 | bafetinib -0.001 | [2] 0.026 | nilotinib -0.04 | [3] -0.034 | dasatinib 0.025 | [4] -0.018 | [8] 0.012 | quisinostat -0.07 | tipifarnib -0.01 | [5] 0.025 | [6] 0.023 | [7] -0.018

TENM4 (UniProt Q6N022)
inactive: lapatinib -0.169 | pictilisib -0.065 | crizotinib -0.07 | [1] 0.415 | gandotinib -0.028 | doramapimod -0.068 | bafetinib -0.148 | [2] -0.032 | quisinostat -0.13 | [5] 0.033 | [6] -0.081

TASP1 (UniProt Q9H6P5)
inactive: lapatinib 0.009 | pictilisib -0.217 | crizotinib -0.086 | duvelisib 0 | tozasertib -0.002 | doramapimod 0.053 | bafetinib -0.235 | nilotinib -0.319 | [3] -0.062 | dasatinib -0.124 | [4] 0.077 | [8] -0.003 | quisinostat -0.094 | tipifarnib 0.089 | [5] 0.046 | [6] -0.053 | [7] -0.056

TUBAL3 (UniProt A6NHL2)
Chain of UniProt A6NHL2 (A6NHL2 whole entry, looked up): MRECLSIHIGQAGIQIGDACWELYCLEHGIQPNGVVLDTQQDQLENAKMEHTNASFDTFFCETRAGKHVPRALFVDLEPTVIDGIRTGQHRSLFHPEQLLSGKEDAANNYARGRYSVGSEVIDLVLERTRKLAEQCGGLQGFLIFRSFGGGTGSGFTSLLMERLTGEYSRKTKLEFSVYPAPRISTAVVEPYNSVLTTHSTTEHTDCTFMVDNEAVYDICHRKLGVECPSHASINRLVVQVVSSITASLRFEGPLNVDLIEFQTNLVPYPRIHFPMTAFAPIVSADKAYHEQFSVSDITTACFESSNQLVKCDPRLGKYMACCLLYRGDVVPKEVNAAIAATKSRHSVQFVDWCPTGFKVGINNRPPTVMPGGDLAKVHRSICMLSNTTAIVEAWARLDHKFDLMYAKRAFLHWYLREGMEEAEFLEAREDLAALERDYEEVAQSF
active: [2] 0.567
inactive: lapatinib -0.07 | pictilisib -0.034 | [1] -0.434 | duvelisib -0.001 | gandotinib 0.312 | tozasertib 0.09 | bafetinib -0.232 | nilotinib 0.068 | [3] -0.189 | dasatinib -0.074 | [4] 0.103 | [8] 0.082 | tipifarnib 0.141 | [6] -0.025 | [7] -0.142

TFPI (UniProt P10646)
Chain of UniProt P10646 (P10646 whole entry, looked up): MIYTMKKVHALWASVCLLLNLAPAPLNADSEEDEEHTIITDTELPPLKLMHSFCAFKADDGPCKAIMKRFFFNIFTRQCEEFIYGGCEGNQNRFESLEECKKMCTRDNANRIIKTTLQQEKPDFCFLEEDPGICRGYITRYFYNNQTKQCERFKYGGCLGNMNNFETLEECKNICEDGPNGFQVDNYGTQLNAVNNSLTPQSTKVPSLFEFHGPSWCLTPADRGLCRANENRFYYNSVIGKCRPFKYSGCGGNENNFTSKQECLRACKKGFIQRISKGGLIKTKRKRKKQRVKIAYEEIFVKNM
inactive: lapatinib -0.035 | pictilisib 0.009 | crizotinib 0.036 | gandotinib -0.202 | tozasertib -0.01 | doramapimod 0.082 | bafetinib 0.149 | [2] -0.301 | nilotinib -0.076 | [3] 0.04 | [4] -0.035 | quisinostat -0.088 | tipifarnib -0.025 | [5] -0.067 | [6] 0.035 | [7] 0.02
active: [1] 0.625

TMEM167B (UniProt Q9NRX6)
Chain of UniProt Q9NRX6 (Q9NRX6 whole entry, looked up): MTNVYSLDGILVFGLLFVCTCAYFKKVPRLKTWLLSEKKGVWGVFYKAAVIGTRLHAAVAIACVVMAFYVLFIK
inactive: lapatinib -0.045 | pictilisib -0.034 | crizotinib 0.006 | gandotinib 0.133 | tozasertib -0.003 | doramapimod -0.083 | bafetinib -0.075 | [2] 0.128 | nilotinib 0.006 | [3] 0.031 | [4] 0.014 | quisinostat -0.016 | tipifarnib -0.013 | [5] 0.027 | [6] 0.005 | [7] -0.019
active: [1] -0.339

TFPT (UniProt P0C1Z6)
inactive: lapatinib -0.004 | pictilisib 0.032 | duvelisib -0.005 | bafetinib -0.004 | dasatinib 0.009 | [8] 0.006 | [6] 0.023 | [7] -0.002

TMSB4X (UniProt P62328)
Chain of UniProt P62328 (P62328 whole entry, looked up): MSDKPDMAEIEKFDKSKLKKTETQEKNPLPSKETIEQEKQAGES
inactive: lapatinib 0.12 | pictilisib -0.553 | crizotinib 0.015 | [1] -0.132 | gandotinib 0.65 | tozasertib 0.123 | doramapimod -0.24 | bafetinib -0.546 | [2] -0.166 | nilotinib -0.105 | [3] -0.107 | [4] 0.115 | quisinostat -0.024 | tipifarnib -0.071 | [5] 0.263 | [6] -0.027 | [7] 0

THAP9 (UniProt Q9H5L6)
active: [1] -0.675
inactive: lapatinib -0.035 | pictilisib -0.154 | crizotinib -0.203 | duvelisib 0.012 | gandotinib 0.429 | tozasertib -0.045 | doramapimod 0.009 | bafetinib -0.007 | [2] 0.323 | dasatinib 0.025 | [8] -0.032 | quisinostat -0.455 | [5] 0.07 | [6] 0.179

UBXN10 (UniProt Q96LJ8)
Chain of UniProt Q96LJ8 (Q96LJ8 whole entry, looked up): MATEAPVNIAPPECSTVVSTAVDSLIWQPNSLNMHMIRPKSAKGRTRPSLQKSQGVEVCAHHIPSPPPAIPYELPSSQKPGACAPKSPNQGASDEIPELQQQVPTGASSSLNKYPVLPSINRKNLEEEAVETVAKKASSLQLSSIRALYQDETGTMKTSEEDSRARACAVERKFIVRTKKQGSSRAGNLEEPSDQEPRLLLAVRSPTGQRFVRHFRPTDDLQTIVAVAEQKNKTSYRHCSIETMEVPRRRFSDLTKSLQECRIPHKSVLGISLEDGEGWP
inactive: lapatinib -0.041 | pictilisib 0.006 | crizotinib 0.02 | [1] -0.001 | duvelisib 0.035 | gandotinib 0.06 | tozasertib 0.006 | doramapimod -0.003 | bafetinib -0.081 | [2] -0.065 | dasatinib -0.007 | [8] 0.008 | quisinostat -0.028 | [5] 0.035 | [6] 0.078 | [7] 0.014

UCHL5 isoform 3 (UniProt Q9Y5K5)
Chain of UniProt Q9Y5K5 (Q9Y5K5 whole entry, looked up): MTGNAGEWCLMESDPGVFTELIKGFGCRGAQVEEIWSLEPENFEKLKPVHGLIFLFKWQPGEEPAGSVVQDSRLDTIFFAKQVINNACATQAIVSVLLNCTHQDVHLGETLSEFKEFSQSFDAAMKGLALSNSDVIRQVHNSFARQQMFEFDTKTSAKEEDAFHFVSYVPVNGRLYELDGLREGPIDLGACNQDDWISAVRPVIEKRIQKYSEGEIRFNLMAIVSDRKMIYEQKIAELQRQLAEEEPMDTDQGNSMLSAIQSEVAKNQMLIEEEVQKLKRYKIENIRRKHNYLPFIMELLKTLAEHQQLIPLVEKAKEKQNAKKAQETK
inactive: lapatinib 0.042 | pictilisib -0.029 | crizotinib 0.022 | [1] 0.121 | duvelisib -0.01 | gandotinib -0.044 | tozasertib -0.007 | doramapimod -0.015 | bafetinib -0.019 | [2] -0.02 | nilotinib 0.016 | [3] -0.008 | dasatinib 0.01 | [4] 0.001 | [8] 0.006 | quisinostat -0.01 | tipifarnib -0.005 | [5] 0.013 | [6] -0.031 | [7] 0.003

TSPAN13 (UniProt O95857)
inactive: lapatinib 0.017 | pictilisib 0.015 | crizotinib 0.011 | duvelisib -0.241 | gandotinib 0.32 | tozasertib -0.207 | doramapimod 0.119 | bafetinib 0.038 | [2] 0.055 | nilotinib -0.067 | [3] 0.02 | dasatinib -0.054 | [4] 0.121 | [8] -0.35 | quisinostat 0.034 | tipifarnib -0.032 | [5] -0.126 | [6] 0.035 | [7] 0.132
active: [1] -0.387

UBN1 (UniProt Q9NPG3)
inactive: lapatinib -0.187 | crizotinib -0.042 | [1] -0.057 | duvelisib -0.092 | gandotinib 0.215 | tozasertib 0.069 | doramapimod -0.256 | [2] 0.308 | dasatinib 0.208 | [8] 0.055 | quisinostat 0.114 | [5] -0.053 | [6] 0.001

TCF20 (UniProt Q9UGU0)
Chain of UniProt Q9UGU0 (Q9UGU0 whole entry, looked up): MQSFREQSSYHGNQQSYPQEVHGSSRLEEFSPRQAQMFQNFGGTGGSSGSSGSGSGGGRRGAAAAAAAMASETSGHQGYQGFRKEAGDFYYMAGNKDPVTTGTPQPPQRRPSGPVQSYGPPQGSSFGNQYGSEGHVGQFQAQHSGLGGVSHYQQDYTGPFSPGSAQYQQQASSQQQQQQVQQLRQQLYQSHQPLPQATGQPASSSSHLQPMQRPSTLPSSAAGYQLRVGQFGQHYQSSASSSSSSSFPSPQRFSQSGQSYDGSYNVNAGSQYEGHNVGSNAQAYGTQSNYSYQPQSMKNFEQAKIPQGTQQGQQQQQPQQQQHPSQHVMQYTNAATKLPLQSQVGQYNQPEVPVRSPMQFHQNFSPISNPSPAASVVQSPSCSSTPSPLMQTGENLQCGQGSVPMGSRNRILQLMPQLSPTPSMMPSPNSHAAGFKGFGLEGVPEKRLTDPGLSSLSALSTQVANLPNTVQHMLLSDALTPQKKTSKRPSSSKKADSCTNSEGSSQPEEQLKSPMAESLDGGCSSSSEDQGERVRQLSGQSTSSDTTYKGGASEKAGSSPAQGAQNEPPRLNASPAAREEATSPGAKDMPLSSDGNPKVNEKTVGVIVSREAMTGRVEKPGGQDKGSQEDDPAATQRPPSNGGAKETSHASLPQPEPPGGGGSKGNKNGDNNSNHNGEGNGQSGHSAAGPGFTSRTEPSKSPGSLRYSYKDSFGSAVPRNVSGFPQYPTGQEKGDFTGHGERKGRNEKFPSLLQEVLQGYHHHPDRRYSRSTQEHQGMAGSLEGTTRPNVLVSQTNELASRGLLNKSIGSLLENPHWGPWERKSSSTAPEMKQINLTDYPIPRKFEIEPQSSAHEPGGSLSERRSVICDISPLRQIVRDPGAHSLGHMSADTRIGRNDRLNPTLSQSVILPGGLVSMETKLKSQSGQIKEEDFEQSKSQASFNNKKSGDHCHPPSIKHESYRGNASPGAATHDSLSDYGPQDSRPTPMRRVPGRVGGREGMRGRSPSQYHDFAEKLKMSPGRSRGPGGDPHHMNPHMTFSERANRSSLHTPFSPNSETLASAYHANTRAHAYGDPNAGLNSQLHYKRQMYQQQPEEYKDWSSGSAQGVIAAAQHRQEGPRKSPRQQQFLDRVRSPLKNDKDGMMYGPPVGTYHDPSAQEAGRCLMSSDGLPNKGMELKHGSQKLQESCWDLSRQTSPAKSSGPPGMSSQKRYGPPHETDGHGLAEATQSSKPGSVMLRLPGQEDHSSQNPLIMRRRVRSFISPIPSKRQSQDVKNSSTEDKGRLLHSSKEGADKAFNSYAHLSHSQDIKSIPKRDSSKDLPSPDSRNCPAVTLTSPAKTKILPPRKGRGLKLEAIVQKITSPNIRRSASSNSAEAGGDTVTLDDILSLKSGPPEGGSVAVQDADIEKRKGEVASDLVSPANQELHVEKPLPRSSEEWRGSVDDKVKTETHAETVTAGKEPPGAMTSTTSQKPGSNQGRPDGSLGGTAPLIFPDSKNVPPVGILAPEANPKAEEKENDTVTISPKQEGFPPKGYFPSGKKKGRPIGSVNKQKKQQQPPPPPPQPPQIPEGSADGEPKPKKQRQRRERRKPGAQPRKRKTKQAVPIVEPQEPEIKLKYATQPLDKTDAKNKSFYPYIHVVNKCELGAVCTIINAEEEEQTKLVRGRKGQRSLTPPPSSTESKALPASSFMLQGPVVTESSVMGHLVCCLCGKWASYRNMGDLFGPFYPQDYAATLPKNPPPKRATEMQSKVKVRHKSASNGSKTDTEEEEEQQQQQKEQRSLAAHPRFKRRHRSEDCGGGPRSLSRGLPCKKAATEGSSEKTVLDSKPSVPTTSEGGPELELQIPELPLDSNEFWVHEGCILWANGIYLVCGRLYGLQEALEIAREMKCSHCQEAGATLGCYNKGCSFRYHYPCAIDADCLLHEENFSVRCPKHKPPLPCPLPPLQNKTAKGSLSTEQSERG
inactive: lapatinib -0.049 | pictilisib -0.034 | crizotinib 0.019 | [1] 0.011 | duvelisib 0.094 | gandotinib 0.108 | doramapimod -0.032 | bafetinib -0.001 | [2] -0.005 | dasatinib 0.001 | [8] -0.057 | quisinostat 0.193 | [5] -0.006 | [6] 0.11 | [7] 0.068
